Experimental findings from PubChem BioAssay AID624377 (The Scripps Research Institute Molecular Screening Center, 2012) are described below.

A word on the inhibition: it is the change of the read-out against control, counted positive when it falls.

Out of some 360,000 compounds screened, about 680 (0.19%) were called active. What follows is part of a selection rich in actives, with near analogues and random picks from the rest. A number with no mark means an inactive call. Cut-off read from the data, not from the text of the source: active = inhibition above about 25%; inactive = the rest.

For the experiment, the target named is Arf-GAP with SH3 domain, ANK repeat and PH domain-containing protein 1 (Homo sapiens) (UniProt Q9ULH1). Briefly: blockers of ASAP1-stimulated ARF1 GTP hydrolysis – biochemical, fluorescence polarization, primary screen (AID 624377).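 Note: 0% = vehicle with enzyme and substrate and 100% = no enzyme.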 The note with it: GDP FP detection, at 16.5 µM, active compounds read high. Background: Fluorescence polarisation rises when a labelled molecule tumbles more slowly, as on binding a larger partner.
Arf-GAP with SH3 domain, ANK repeat and PH domain-containing protein 1 (Homo sapiens), sequence (Q9ULH1 325-724 limits assumed): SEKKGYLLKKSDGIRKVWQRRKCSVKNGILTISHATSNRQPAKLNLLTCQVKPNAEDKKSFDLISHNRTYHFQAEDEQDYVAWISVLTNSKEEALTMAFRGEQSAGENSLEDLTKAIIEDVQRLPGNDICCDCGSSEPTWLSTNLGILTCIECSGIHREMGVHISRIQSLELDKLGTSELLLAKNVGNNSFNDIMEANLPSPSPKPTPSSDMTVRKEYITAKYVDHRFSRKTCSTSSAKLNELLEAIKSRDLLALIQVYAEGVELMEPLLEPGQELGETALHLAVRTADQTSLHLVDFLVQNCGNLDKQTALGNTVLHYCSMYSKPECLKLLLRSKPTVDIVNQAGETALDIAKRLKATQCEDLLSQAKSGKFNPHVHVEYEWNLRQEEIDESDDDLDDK
For `CCN1C(=O)N[C@@H]2C[C@H](C(=O)N3CCCC3)[C@H](C)[C@H](c3ccccc3)C[C@@H]21`, the inhibition was 9.08%.
On to `COc1cccc(-c2cc(NC(C)=O)c3ncc(-c4cccc(C(C)=O)c4)n3c2)c1`, for which the inhibition was -0.92%.
On to `O=S1(=O)c2c(cccc2N2CCCCC2)O[C@H](COCc2ccccc2)CN1C1CC1`, for which the inhibition is -0.37%.
Turning to `COCc1[nH]nc2c1C(c1ccccc1)N(c1ccccc1)C2=O` (configuration not stated), the inhibition was -1.83%.
Regarding `Cc1ccc2nc(SCC(=O)Nc3cccc4ccccc34)nc(=O)n2c1`, the inhibition was 16.5%.
Then `CC(=O)N1C[C@@H](CO)[C@@H](N(C)C(=O)C(C)(C)C)C[C@H]1c1ccccc1Br`, with -5.76%.
With `COc1ccc(CNS(=O)(=O)c2cc(Br)ccc2Br)cc1`, the inhibition was -8.38%.
Turning to `Cc1nc(NC(=O)C(C)(C)C)sc1[N+](=O)[O-]`, the inhibition was -0.12%.
For `OCCNCCOc1ccc(Cl)c(Cl)c1`, the inhibition is -8.06%.
Consider `CC1CCCN(c2cccc3c2S(=O)(=O)N(Cc2ccc(F)cc2)[C@@H](C)[C@H](c2ccccc2)O3)C1` (some centres not stated), for which the inhibition was 0.02%.
As for `CCn1c2ccccc2c2cc(NC(=S)N3CCOCC3)ccc21`, the inhibition was -2.05%.
Take `COc1ccccc1Cc1c(-c2ccc(F)cc2)nc2ccc(C)cn12`: the inhibition was -3.6%.
Consider `Cc1cc(OC(=O)NCCc2ccc(F)cc2)ccc1F`, for which the inhibition was -5.01%.
Turning to `COCCNC(=S)N(C)[C@H]1C[C@H]2c3[nH]c4ccccc4c3CCN2C[C@H]1[C@H](C)O`, the inhibition was 6.89%.
As for `C=CCNc1nc(N)c(C(=C(C#N)C#N)c2ccccc2)s1`, the inhibition was 29.1% (active).
As for `COC(=O)[C@]12C[C@H](CC(=O)NCc3ccccc3)C(=O)N(CCC3=CCCCC3)C1=C[C@H](C(C)(C)C)O[C@@H]2C`, the inhibition is -6.37%.
On to `COC(=O)[C@]12C[C@H](CC(=O)NCc3ccc(C)o3)C(=O)N(CCC3=CCCCC3)C1=C[C@H](C(C)(C)C)O[C@@H]2C`, for which the inhibition is -6.9%.
For `COC(=O)C1=C(C)NC(=S)NC1c1ccc(OC)cc1` (configuration not stated) the value was 3.47%; for `CN1CCCCC(NC(=O)C(C)(C)C)C1=O` (configuration not stated), -1.72%.
Take `Cc1cc2nc3c(=O)[nH]c(=O)nc-3n(C[C@H](O)[C@H](O)[C@H](O)CO)c2cc1C`: the inhibition was 0.24%.
For `OCCNc1nc(Nc2ccc(Cl)c(Cl)c2)nc2ccccc12`, the inhibition was 26% (active).
As to `CC[C@H](C)[C@H]1CNC(=O)C(=O)N1CC1CCN(CCc2ccc(OC)c(OC)c2)CC1`, the inhibition is -3.91%.
In the case of `COC(=O)C1=C(C)N(Cc2ccc(C(F)(F)F)cc2)C(=NCc2ccccc2)NC1c1ccccc1C(F)(F)F` (configuration not stated), the inhibition was -2.57%.
Consider `CC(=O)C1=C(C)N(Cc2ccc(Cl)cc2)C(=S)NC1c1ccc(F)cc1` (configuration not stated), for which the inhibition was -0.95%.
For the compound `O=C(CSc1nnnn1-c1ccc(O)cc1)c1ccc(F)cc1`, the inhibition is 1.74%.
`COC(=O)c1c(-c2ccc(OC)cc2)c2c(c3c4ccccc4n(S(=O)(=O)c4ccc(C)cc4)c13)C(=O)N(C)C2`: the inhibition is 5.81%.
As for `Cc1ccc2nc(-c3ccc(CN4CCC(n5cc(-c6ccccc6)[nH]c5=O)CC4)cc3)c(-c3ccccc3)nc2c1`, the inhibition was 9.24%.
Regarding `CCCCCCCCN1C(=O)[C@@H](CC(=O)NCc2ccccc2)C[C@@]2(C(=O)OC)C1=C[C@H](C(C)(C)C)O[C@@H]2C`, the inhibition was 4.65%.
On to `CCN1CCCC1CNC(=O)c1ccc2c(c1)NC(=O)/C(=C\c1ccccc1F)S2` (configuration not stated), for which the inhibition was -12.3%.
Turning to `Cc1ccc(C(=O)Nc2c(-c3ccccc3)[nH][nH]c2=O)cc1`, the inhibition was -5.65%.
In the case of `CC(=NNC(=O)c1ccncc1)c1ccc(Cl)c(Cl)c1`, the inhibition is -23.7%.
As for `CCCCNc1cccc2c1S(=O)(=O)N[C@@H](C)CO2`, the inhibition was 5.97%.
Consider `Cc1[nH]nc2c1C(c1ccc(Br)cc1)NC2=O` (configuration not stated), for which the inhibition is 13.4%.
For `CCOC(=O)c1ccc(NC(=O)c2c(NCc3ccccc3)[nH]c(=O)[nH]c2=O)cc1`, the inhibition was -2.85%.
As to `Cc1ccc2nc(SCC(=O)N3CCN(c4ccccc4)CC3)nc(=O)n2c1`, the inhibition was 14.1%.
With `Nc1nc2c(ncn2[C@@H]2O[C@H](C(=O)N[C@@H](Cc3ccccc3)C(=O)NCc3ccccc3)[C@@H](O)[C@H]2O)c(=O)[nH]1`, the inhibition is 1.52%.
For `COc1cccc(CC(=O)N2CCN(C(=O)C(=O)c3cccc(C(F)(F)F)c3)CC2)c1`, the inhibition was 3.01%.
With `O=S(=O)(c1cccs1)N1CCCc2nc(-c3ccc(Br)cc3)ccc21`, the inhibition was 0.45%.
For `COc1ccc(C(CNC(=O)c2cccc(NS(=O)(=O)c3ccc(C)c(F)c3)c2)N2CCCC2)cc1` (configuration not stated), the inhibition was -8.53%.
Regarding `N#Cc1cccc(C(=O)NCC2CCN(C(=O)C(=O)c3cc4ccccc4o3)CC2)c1`, the inhibition is -11.4%.
On to `COC(=O)c1sc(N2CCN(Cc3ccccc3)CC2)nc1N`, for which the inhibition is 6.27%.
As for `Cc1cc2c(nc1C)CCCN2C`, the inhibition is -12%.
`O=C(NS(=O)(=O)c1cccs1)[C@H]1O[C@@H](n2ccc(=O)[nH]c2=O)[C@H](O)[C@@H]1O`: the inhibition was -0.42%.
For `C=CCC[C@H](CCCCC)OC(=O)/C=C/[C@H](O)[C@@H](O)C[C@@H](O)CC=C` the value was 5.11%; for `CCOC(=O)C1=C(C(=O)OCC)C2N(Cc3ccc(C#N)cc3)c3ccccc3[C@@]23C[C@@H](C(=O)OC)N(S(=O)(=O)c2ccc(F)cc2)C3=N1` (some centres not stated), 12.3%.
For the compound `CC(=O)Nc1cccc(-c2cc(NC(C)=O)c3ncc(-c4ccccc4)n3c2)c1`, the inhibition was -3.7%.
As for `CCOc1ccccc1C(=O)N1CCC[C@@H]1C(=O)N1CCC[C@H]1C(=O)NCc1ccccc1`, the inhibition is -4.19%.
Take `COC(=O)[C@]12C[C@H](CC(=O)NCc3ccc(OC)c(OC)c3)C(=O)N(Cc3ccccc3)C1=C[C@H](C(C)C)O[C@@H]2C1CC1`: the inhibition was -17.1%.
Take `CCN(CC)c1ccc2cc(C(N)=O)/c(=N\NC(=O)c3ccncc3)oc2c1`: the inhibition was 26.4% (active).
On to `COC(=O)C1=C(C)NC(=O)/C1=C/c1ccc(CNS(=O)(=O)c2ccc(C)cc2)o1`, for which the inhibition is -2.9%.
Turning to `Nc1c(-c2cccc(Cl)c2)cnn1-c1cccc([N+](=O)[O-])c1`, the inhibition is 3.08%.
`COC(=O)[C@]12C[C@H](CC(=O)NCCC(C)C)C(=O)N(CCc3ccc(OC)c(OC)c3)C1=C[C@H](C(C)(C)C)O[C@@H]2C`: the inhibition was 10.4%.
For `COC(=O)C1=C(C)N(Cc2ccc(C(F)(F)F)cc2)C(=NCc2ccc(C(F)(F)F)cc2)NC1c1cccc(Cl)c1` (configuration not stated) the value was 1.4%; for `C=CCC[C@@H](CCCCC)OC(=O)/C=C/[C@@H](O)[C@H](O)C[C@H](O)CC=C`, 26.7% (active).
Turning to `O=C(NCc1ccccc1)[C@@H]1CCCN1C(=O)[C@H]1CCCN1C(=O)c1cccc(Cl)c1`, the inhibition was 5.06%.
For `COc1ccccc1C(=O)N1O[C@]23C=C[C@]14C[C@@H](O)CC[C@]4(C)C2CC[C@]1(C)[C@@H]([C@H](C)/C=C/[C@H](C)C(C)C)CC[C@H]13` (some centres not stated), the inhibition is 6.77%.
For `CC(C)(C)c1ccc(S(=O)(=O)NCC2CCN(C(=O)C(=O)c3cc4ccccc4o3)CC2)cc1`, the inhibition was -6.17%.
As to `Cc1cc(NCCc2c[nH]c3ccccc23)ccc1Oc1cccnc1`, the inhibition was 6.6%.
In the case of `C[C@@H](CN1C2=NC[C@@H](Cc3ccccc3)N2C[C@H]1Cc1ccc(O)cc1)NC(=O)CCC1CCCCC1`, the inhibition was -1.15%.
Consider `CC(=O)c1ccc(S(=O)(=O)NCC2CCN(C(=O)C(=O)c3cccs3)CC2)cc1`, for which the inhibition is -0.29%.
For `CC[C@H](NC(=O)[C@H](Cc1ccccc1)NC(=O)[C@H]1O[C@@H](n2cnc3c(=O)[nH]c(N)nc32)[C@H](O)[C@@H]1O)c1ccccc1`, the inhibition was 3.49%.
Turning to `C=CC[C@]12C[C@@]3(O[C@H](c4ccc(C(F)(F)F)cc4)N=C3C[C@H](c3ccc(OC)cc3)[C@H]1C)N(C1CCN(Cc3ccccc3)CC1)C2=O`, the inhibition is 5.12%.
Then `CCCCCCCCN1C(=O)[C@@H](CC(=O)NCc2ccc(C)o2)C[C@@]2(C(=O)OC)C1=C[C@H](C(C)(C)C)O[C@@H]2C`, with -18.4%.
As for `COC(=O)c1c(-c2ccc(OC)cc2)c2c(c3c4cc(OC)ccc4n(S(=O)(=O)c4ccc(F)cc4)c13)C(=O)N(C)C2`, the inhibition was -0.62%.
Then `Cc1cccc(-n2ncc(Cl)c(Cl)c2=O)c1`, with 24.7% (active).
Regarding `COC(=O)C1=C(C)N(Cc2cccc(C(F)(F)F)c2)C(=NCc2ccccc2)NC1c1ccc(Cl)cc1` (configuration not stated), the inhibition is 8.8%.
On to `Nc1ncnc2c1ncn2C1OC(CO)CC1O` (configuration not stated), for which the inhibition was 3.34%.
In the case of `COc1ccc(-c2ccc3c(n2)CCCN3S(=O)(=O)c2ccc(C)cc2)cc1`, the inhibition is -10.4%.
Then `CC(C)CNc1cccc2c1S(=O)(=O)N[C@H](CC(C)C)CO2`, with 14.4%.
For `COCc1cc(N2CCN(C(=O)OC(C)(C)C)C[C@@H]2C)ccc1N1CCN(Cc2ccccc2)[C@H](C)C1`, the inhibition is -0.13%.
Take `COc1ccc(/C=N/Nc2ncnc3sc4c(c23)CCCC4)cc1O`: the inhibition was 27.3% (active).
For `CN1C(=O)C(Br)(Br)CC1c1cccnc1` (configuration not stated) the value was 2.71%.
Take `CN1C(=O)C2CC(O)C(SC3CC4C(=O)N(C)C(=O)C4CC3O)CC2C1=O` (configuration not stated): the inhibition was -4.75%.
Regarding `COC(=O)C1=C(C)N(Cc2ccccc2C(F)(F)F)C(=NCc2ccc(C(F)(F)F)cc2)NC1c1ccc(F)cc1` (configuration not stated), the inhibition was 8.73%.
For `COC(=O)C1=C(C)N(Cc2cccc(C(F)(F)F)c2)C(=NCc2ccccc2)NC1c1ccccc1C(F)(F)F` (configuration not stated) the value was 11.8%; for `COC(=O)C1=C(C(=O)OC)C2C=C(C(C)C)C1C(=O)C2(C)O` (configuration not stated), -14.9%.
Turning to `O=CNc1cc(-c2ccc(C(=O)N3CCOCC3)cc2)cn2c(-c3ccc(F)cc3)cnc12`, the inhibition is 7.38%.
